According to PubChem BioAssay (NCATS):
Inconclusive results are not listed. The source made the active and inactive calls. Unless noted, calls come from the whole dose curve.

How the values were obtained:
[1] = qHTS for Inhibitors of the Functional Ribonucleoprotein Complex (vRNP) of Lassa (LASV) Arenavirus: LASV Primary Screen - GLuc reporter signal (AID 1347082; calls by dose curve; tested in HEK293 reporter line; note: series mostly up to about 57 µM; % is set by controls: 0 for no effect and ±100 for the full control effect; nearly all actives have a fitted effect of over 60% in size)
[2] = qHTS for Inhibitors of the Functional Ribonucleoprotein Complex (vRNP) of Lassa (LASV) Arenavirus: Viability assay - alamar blue signal for LASV Primary Screen (AID 1347083; calls by dose curve; tested in HEK293 reporter line; note: nearly all actives have a fitted effect of over 80% in size; note: potency is the fitted concentration of half-maximal effect; for activity change, negative = reduced viability: series mostly up to about 57 µM; % is set by controls: 0 for no effect and ±100 for the full control effect)
[3] = qHTS for Inhibitors of the Functional Ribonucleoprotein Complex (vRNP) of Lymphocytic Choriomeningitis Arenaviruses (LCMV): Viability assay - alamar blue signal for LCMV Primary Screen (AID 1347085; calls by dose curve; tested in HEK293 reporter line; note: nearly all actives have a fitted effect of over 80% in size; note: potency is the fitted concentration of half-maximal effect; for activity change, negative = lower viability: series mostly up to about 57 µM; % is set by controls: 0 for no effect and ±100 for the full control effect)
[4] = target: Nucleoprotein (Lymphocytic choriomeningitis virus (strain Armstrong)) (UniProt P09992); assay: qHTS for Inhibitors of the Functional Ribonucleoprotein Complex (vRNP) of Lymphocytic Choriomeningitis Arenaviruses (LCMV): LCMV Primary Screen - GLuc reporter signal (AID 1347086); note: nearly all actives have a fitted effect of over 70% in size; note: potency is the fitted concentration of half-maximal effect; for activity change, negative = inhibition: series mostly up to about 57 µM; % is set by controls: 0 for no effect and ±100 for the full control effect
[5] = qHTS of pediatric cancer cell lines to identify multiple opportunities for drug repurposing: Primary screen for SJ-GBM2 cells (AID 1347091; active = well fitted curve in the direction sought with a large enough effect; an effect the other way counts as inactive or inconclusive;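 note: plate controls were DMSO neutral control for no effect and bortezomib for full effect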)
Outline: (§1)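 Cell viability, CellTiter-Glo luminescence; 500-1,000 cells/well, 8- or 11-point titration, 48 h compound exposure at 37 degrees C, 5% CO2. Controls: DMSO neutral, bortezomib 2.3 µM final as positive.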

[6] = qHTS of pediatric cancer cell lines to identify multiple opportunities for drug repurposing: Primary screen for BT-37 cells (AID 1347094; active = well fitted curve in the direction sought with a large enough effect; an effect the other way counts as inactive or inconclusive; note: potency is the fitted concentration of half-maximal effect)
Outline: (§2)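 Following a 5-hour attachment period, cells at 500-1,000/well received compounds and were cultured for 48 hours. CellTiter-Glo was added and luminescence read to estimate viable, metabolically active cells.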

[7] = qHTS of pediatric cancer cell lines to identify multiple opportunities for drug repurposing: Primary screen for NB-EBc1 cells (AID 1347095; active = well fitted curve in the direction sought with a large enough effect; an effect the other way counts as inactive or inconclusive; note: potency is the fitted concentration of half-maximal effect)
Outline: as §2

[8] = qHTS of pediatric cancer cell lines to identify multiple opportunities for drug repurposing: Primary screen for U-2 OS cells (AID 1347096; active = well fitted curve in the direction sought with a large enough effect; an effect the other way counts as inactive or inconclusive; note: nearly all actives have a fitted effect of over 50% in size; note: potency is the fitted concentration of half-maximal effect)
Outline: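 Cells (500-1,000/well) rested 5 h, then received compounds for 48 h; metabolically active cells were measured by CellTiter-Glo luminescence. Final concentrations spanned up to 46 µM (MIPE, 11-point) or 0.59 nM-46 µM (NPC, 8-point) in primary screens, 11-point in follow-ups.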

[9] = qHTS of pediatric cancer cell lines to identify multiple opportunities for drug repurposing: Primary screen for Saos-2 cells (AID 1347097; active = well fitted curve in the direction sought with a large enough effect; an effect the other way counts as inactive or inconclusive; note: nearly all actives have a fitted effect of over 40% in size; note: potency is the fitted concentration of half-maximal effect)
Outline: as §2

[10] = qHTS of pediatric cancer cell lines to identify multiple opportunities for drug repurposing: Primary screen for DAOY cells (AID 1347090; active = well fitted curve in the direction sought with a large enough effect; an effect the other way counts as inactive or inconclusive; note: nearly all actives have a fitted effect of over 55% in size; note: potency is the fitted concentration of half-maximal effect)
Outline: as §1

[11] = qHTS of pediatric cancer cell lines to identify multiple opportunities for drug repurposing: Primary screen for SK-N-MC cells (AID 1347093; active = well fitted curve in the direction sought with a large enough effect; an effect the other way counts as inactive or inconclusive; note: potency is the fitted concentration of half-maximal effect)
Outline: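 Metabolically active cells were quantified by ATP-dependent luminescence (CellTiter-Glo, 15 min at room temperature) following 48 h treatment. Cells had been plated at 500-1,000 per well and settled for 5 h beforehand.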

[12] = qHTS of pediatric cancer cell lines to identify multiple opportunities for drug repurposing: Primary screen for TC32 cells (AID 1347089; active = well fitted curve in the direction sought with a large enough effect; an effect the other way counts as inactive or inconclusive; note: nearly all actives have a fitted effect of over 60% in size; note: potency is the fitted concentration of half-maximal effect)
Outline: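 Luminescent CellTiter-Glo read-out of metabolically active TC32 cells after 48 h compound exposure. Primary: MIPE 11-point, 0.78 nM–46 µM; NPC 8-point, 0.59 nM–46 µM. Confirmatory: 11-point dilutions.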

[13] = qHTS of pediatric cancer cell lines to identify multiple opportunities for drug repurposing: Primary screen for A673 cells (AID 1347092; active = well fitted curve in the direction sought with a large enough effect; an effect the other way counts as inactive or inconclusive; note: nearly all actives have a fitted effect of over 45% in size; note: potency is the fitted concentration of half-maximal effect)
Outline: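 A673 cells (500-1,000 cells/well in growth media) were pre-incubated 5 h at 37 degrees C, then exposed to compounds for 48 h. Viability was read as CellTiter-Glo luminescence; concentration-response curves came directly from the primary screen.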

Nucleoprotein (Lymphocytic choriomeningitis virus (strain Armstrong)), sequence (P09992 whole entry, looked up): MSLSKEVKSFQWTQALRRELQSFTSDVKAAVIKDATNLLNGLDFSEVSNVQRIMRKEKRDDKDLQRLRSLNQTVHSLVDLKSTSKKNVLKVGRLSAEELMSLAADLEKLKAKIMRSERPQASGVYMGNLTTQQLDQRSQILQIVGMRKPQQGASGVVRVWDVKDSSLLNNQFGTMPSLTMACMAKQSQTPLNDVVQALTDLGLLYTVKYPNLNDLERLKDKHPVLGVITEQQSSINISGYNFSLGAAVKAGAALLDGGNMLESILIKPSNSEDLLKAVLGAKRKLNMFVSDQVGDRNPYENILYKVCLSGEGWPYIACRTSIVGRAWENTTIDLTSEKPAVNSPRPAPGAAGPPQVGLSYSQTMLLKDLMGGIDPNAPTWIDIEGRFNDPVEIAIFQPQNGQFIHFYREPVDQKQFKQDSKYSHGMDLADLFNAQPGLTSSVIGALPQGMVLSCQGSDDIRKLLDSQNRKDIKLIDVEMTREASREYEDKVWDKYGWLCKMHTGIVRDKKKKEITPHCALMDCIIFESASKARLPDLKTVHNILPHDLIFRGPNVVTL

Cc1cn([C@H]2C[C@H](F)[C@@H](CO)O2)c(=O)[nH]c1=O
inactive: Potency [1] | Potency [2] | Potency [3] | Potency [4]

NS(=O)(=O)c1ccc(N2CCCCS2(=O)=O)cc1
inactive: Potency [1] | Potency [2] | Potency [3] | Potency [4]

O=c1[nH]c(=O)c2[nH]c(=O)[nH]c2[nH]1
inactive: activity change, negative = inhibition [1] -5.36% [at 11.5 µM] | activity change, negative = reduced viability [2] 13.2% [at 11.5 µM] | activity change, negative = lower viability [3] -14.6% [at 11.5 µM] | activity change, negative = inhibition [4] 20.2% [at 11.5 µM]

CC(=O)[C@@]1(O)CC[C@H]2[C@@H]3CCC4=CC(=O)CC[C@]4(C)[C@H]3CC[C@@]21C
inactive: Potency [1] | Potency [2] | Potency [3] | Potency [4]

CCCCCOc1ccccc1/C(=C\SC)n1ccnc1
inactive: Potency [1] | Potency [2] | Potency [3] | Potency [4]

O=C1Nc2ccccc2C1(c1ccc(O)cc1)c1ccc(O)cc1
inactive: Potency [1] | Potency [2] | Potency [3] | Potency [4]

C[C@]12CC[C@@H]3c4ccc(O)cc4CC[C@H]3[C@@H]1CC[C@@H]2OC(=O)CCC1CCCC1
inactive: Potency [1] | Potency [2] | Potency [3] | Potency [4]

CC(=O)c1ccc2c(c1)N(CCCN(C)C)c1ccccc1S2
inactive: Potency [1] | Potency [2] | Potency [3] | Potency [4]

C=CCc1ccccc1OCC(O)CNC(C)C (configuration not stated)
inactive: Potency [1] | Potency [2] | Potency [3] | Potency [4]

Nc1ccc(N=Nc2ccccc2)c(N)n1
inactive: Potency [1] | Potency [2] | Potency [3] | Potency [4]

Cc1cccc(C)c1NC(=O)CN1CCCC1
inactive: Potency [1] | Potency [2] | Potency [3] | Potency [4]

COc1ccc2c(c1OC)C(=O)O[C@@H]2[C@H]1c2c(cc3c(c2OC)OCO3)CCN1C
inactive: Potency [1] | Potency [2] | Potency [3] | Potency [4]

O=C(O)Cc1ccc2c(c1)C(=O)c1ccccc1CO2
inactive: Potency [1] | Potency [2] | Potency [3] | Potency [4]

CN(C)CCc1c[nH]c2ccc(O)cc12
inactive: Potency [1] | Potency [2] | Potency [3] | Potency [4] | Potency [5] | Potency [6] | Potency [7] | Potency [8] | Potency [9]

O=[N+]([O-])c1nccn1CO[C@@H](CO)[C@H](O)CO
inactive: Potency [1] | Potency [2] | Potency [3] | Potency [4]

Cc1ccc(S(=O)(=O)NC(=O)NC2CCCC2)cc1
inactive: Potency [1] | Potency [2] | Potency [3] | Potency [4]

CCN[C@H]1C[C@H](C)S(=O)(=O)c2sc(S(N)(=O)=O)cc21
inactive: Potency [1] | Potency [2] | Potency [3] | Potency [4]

FC(F)(F)C(F)(F)C(F)(F)C(F)(F)C(F)(F)C(F)(F)C(F)(F)C(F)(F)Br
inactive: Potency [1] | Potency [2] | Potency [3] | Potency [4]

Brc1c(NC2=NCCN2)ccc2nccnc12
inactive: Potency [1] | Potency [2] | Potency [3] | Potency [4]

CN1CCC(OC(c2ccccc2)c2ccccc2)CC1
inactive: Potency [1] | Potency [2] | Potency [3] | Potency [4]

OC[C@@H](O)[C@H](O)[C@H](O)[C@@H](O)CO
inactive: Potency [1] | Potency [2] | Potency [3] | Potency [4]

C[C@]12C=CC(=O)C=C1CC[C@H]1[C@@H]3C[C@@H](O)[C@](O)(C(=O)CO)[C@@]3(C)C[C@H](O)[C@@]12F
inactive: Potency [1] | Potency [2] | Potency [3] | Potency [4]

Cc1cc(N)c2cc(NC(=O)Nc3ccc4nc(C)cc(N)c4c3)ccc2n1
inactive: Potency [1] | Potency [2] | Potency [3] | Potency [4]

O=C1C(CCS(=O)c2ccccc2)C(=O)N(c2ccccc2)N1c1ccccc1 (configuration not stated)
inactive: Potency [1] | Potency [2] | Potency [3] | Potency [4]

CC(=O)Oc1ccc(C2(c3ccc(OC(C)=O)cc3)C(=O)Nc3ccccc32)cc1
inactive: Potency [1] | Potency [2] | Potency [3] | Potency [4]

CCCCOc1ccc(C(=O)CCN2CCCCC2)cc1
inactive: Potency [1] | Potency [2] | Potency [3] | Potency [4]

C=C1C[C@H]2[C@@H]3C=C(C)C4=CC(=O)CC[C@]4(C)[C@H]3CC[C@]2(C)[C@@]1(OC(C)=O)C(C)=O
inactive: Potency [1] | Potency [2] | Potency [3] | Potency [4]

CCCCOC(=O)CCCCCCCCC(=O)OCCCC
inactive: Potency [1] | Potency [2] | Potency [3] | Potency [4]

CN(C)C(=O)CNC(=O)Cc1ccccc1
inactive: Potency [1] | Potency [2] | Potency [3] | Potency [4]

CCN(CC)CCOc1ccccc1C(=O)CCc1ccccc1
inactive: Potency [1] | Potency [2] | Potency [3] | Potency [4]

O=C(CCC1CCN(Cc2ccccc2)CC1)c1ccc2c(c1)NCCCC2
inactive: Potency [1] | Potency [2] | Potency [3] | Potency [4]

O=c1[nH]cnc2c1ncn2[C@@H]1O[C@H](CO)[C@@H](O)[C@H]1O
inactive: Potency [1] | Potency [2] | Potency [3] | Potency [4]

CCCCCCCCCCCC[N+](C)(C)CCOc1ccccc1
active: Potency [10] 26600 nM | Potency [11] 6680 nM | Potency [6] 30900 nM | Potency [9] 13300 nM
inactive: Potency [1] | Potency [2] | Potency [3] | Potency [4]

NC(N)=NC(=O)c1nc(Cl)c(N)nc1N
inactive: Potency [1] | Potency [2] | Potency [3] | Potency [4]

CCCCC1C(=O)NC(=O)N(C2CCCCC2)C1=O (configuration not stated)
inactive: Potency [1] | Potency [2] | Potency [3] | Potency [4] | Potency [12] | Potency [10] | Potency [5] | Potency [13] | Potency [11] | Potency [6] | Potency [7] | Potency [8] | Potency [9]

c1ccc(C(O[C@H]2CCCN(CCc3ccc4c(c3)OCO4)C2)c2ccccc2)cc1
inactive: Potency [1] | Potency [2] | Potency [3] | Potency [4]

Nc1c(NC/C=C\COc2cc(CN3CCCCC3)ccn2)c(=O)c1=O
inactive: Potency [1] | Potency [2] | Potency [3] | Potency [4]

COc1ccc(C(Cl)=C(c2ccc(OC)cc2)c2ccc(OC)cc2)cc1
inactive: Potency [1] | Potency [2] | Potency [3] | Potency [4]

Clc1ccc(C(Cn2ccnc2)OCc2c(Cl)cccc2Cl)c(Cl)c1 (configuration not stated)
inactive: Potency [1] | Potency [2] | Potency [3] | Potency [4]

CC(C)(C)C(=O)OCOC(=O)C1N2C(=O)CC2S(=O)(=O)C1(C)C (configuration not stated)
inactive: Potency [1] | Potency [2] | Potency [3] | Potency [4]

O=C(NCCCN1CCOCC1)c1ccc(Cl)cc1
inactive: Potency [1] | Potency [2] | Potency [3] | Potency [4]

CN(C)CCCN1c2ccccc2Sc2ccccc21
inactive: Potency [1] | Potency [2] | Potency [3] | Potency [4]

O=C(OCC(COC(=O)c1cccnc1)(COC(=O)c1cccnc1)COC(=O)c1cccnc1)c1cccnc1
inactive: Potency [1] | Potency [2] | Potency [3] | Potency [4]

CCCCCCCC/C=C\CCCCCCCCN
inactive: Potency [1] | Potency [2] | Potency [3] | Potency [4]

OC[C@]1(O)OC[C@@H](O)[C@H](O)[C@@H]1O
inactive: Potency [1] | Potency [2] | Potency [3] | Potency [4]

Cc1ccc(C(C)OC(=O)C2(C)CCC(C(=O)O)C2(C)C)cc1 (configuration not stated)
inactive: Potency [1] | Potency [2] | Potency [3] | Potency [4]

Cc1c(-c2ccccc2)oc2c(C(=O)OCCN3CCCCC3)cccc2c1=O
inactive: Potency [1] | Potency [2] | Potency [3] | Potency [4]

COc1ccc2cc(C=O)ccc2c1
inactive: Potency [1] | Potency [2] | Potency [3] | Potency [4]

CC[N+](CC)(CC)CCOc1ccc(/C=C/c2ccccc2)cc1
inactive: Potency [3] | Potency [4]

CO[C@@H]1[C@@H](OC)[C@H](C)[C@@](O)(CC(=O)O)O[C@H]1[C@H](C)[C@H]1O[C@@]2(CC[C@@](C)([C@H]3CC[C@@](C)([C@@H]4O[C@@H]([C@H]5O[C@](C)(O)[C@H](C)C[C@@H]5C)C[C@@H]4OC4C[C@H](OC)[C@@H](OC)[C@H](C)O4)O3)O2)C[C@H](O)[C@H]1C (some centres not stated)
active: Potency [3] 2000 nM | Potency [4] 562 nM

O=C(O)c1ccc(OCCCOc2ccc(C(=O)O)cc2)cc1
inactive: Potency [3] | Potency [4]

O[C@@H](COc1cccc2ncccc12)CN1CCN(C2c3ccccc3[C@@H]3[C@H](c4ccccc42)C3(F)F)CC1 (some centres not stated)
active: Potency [2] 12200 nM

CN(C)C(=S)SSC(=S)N(C)C
active: Potency [12] 4190 nM | Potency [10] 168 nM | Potency [13] 211 nM | Potency [11] 188 nM | Potency [6] 872 nM | Potency [7] 9440 nM | Potency [8] 266 nM | Potency [9] 133 nM

COc1ccc(-c2nc3ccc(C4=NNC(=O)CC4C)cc3[nH]2)cc1 (configuration not stated)
inactive: Potency [1] | Potency [4]

COc1cccc2c1C(=O)c1c(O)c3c(c(O)c1C2=O)C[C@@](O)(C(C)=O)C[C@@H]3O[C@H]1C[C@H](N)[C@H](O)[C@H](C)O1
active: Potency [2] 891 nM | Potency [3] 355 nM

CC(C)n1nc(-c2cc3cc(O)ccc3[nH]2)c2c(N)ncnc21
active: Potency [2] 1780 nM | Potency [4] 1780 nM

O=C1[C@H]2CCCC[C@H]2C(=O)N1CCCCN1CCN(c2nsc3ccccc23)CC1
inactive: Potency [2] | Potency [3] | Potency [4]

Clc1ccc(Nc2nnc(Cc3ccncc3)c3ccccc23)cc1
inactive: Potency [1] | Potency [3] | Potency [4]

Cc1c(C)n(CCN(C)C)c2ccc(C(=O)OCCN(C)C)cc12
inactive: Potency [1] | Potency [4]

CCC(=O)O[C@]1(C(=O)CCl)[C@@H](C)C[C@H]2[C@@H]3CCC4=CC(=O)C=C[C@]4(C)[C@@]3(F)[C@@H](O)C[C@@]21C
inactive: Potency [1] | Potency [3] | Potency [4]
